Here are results for 9 molecules from PubChem BioAssay (NCI).

The panel holds about 83,000 compounds, 20% with a hit somewhere; the sample as a whole holds those more often.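 Each cell line was grown in a 96-well plate and treated with one concentration of compound for 48 hours. Values below 10 were considered active.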 Values without a mark were called inactive. Calls of active or inactive are those of the source.

Common to all, as to experiment: NCI-60 one-dose screen, 48 h (100 = growth as untreated, 0 = no growth, -100 = all killed)
In one assay the test system is SK-MEL-2 melanoma. The note with it: 10 µM unless noted.
The subject of the next assay is EKVX NSCLC. Particulars: 10 µM unless noted.
For a further assay, the system named is SN12C renal. Particulars: 10 µM unless noted.
In the next assay the test system is UO-31 renal. The note with it: 10 µM unless noted.
Another assay relates to TK-10 renal. Particulars: 10 µM unless noted.
The next assay relates to ACHN renal. Particulars: 10 µM unless noted.
A further assay concerns A498 renal. Particulars: 10 µM unless noted.
Another assay concerns CCRF-CEM leukemia. Particulars: 10 µM unless noted.
The subject of another assay is MOLT-4 leukemia. Particulars: 10 µM unless noted.
The next assay concerns SR leukemia. Particulars: 10 µM unless noted.
In another assay the test system is RPMI-8226 leukemia. The note with it: 10 µM unless noted.
For another assay, the system named is OVCAR-8 ovarian. Particulars: 10 µM unless noted.
The next assay deals with OVCAR-5 ovarian. Particulars: 10 µM unless noted.
A further assay relates to OVCAR-4 ovarian. Particulars: 10 µM unless noted.
Another assay concerns SK-OV-3 ovarian. The note with it: 10 µM unless noted.
The subject of a further assay is IGROV1 ovarian. Particulars: 10 µM unless noted.
The subject of another assay is HS 578T breast. Particulars: 10 µM.
A further assay has as its system NCI/ADR-RES ovarian. The note with it: 10 µM unless noted.
The subject of a further assay is OVCAR-3 ovarian. The note with it: 10 µM unless noted.

Consider `O=C(O)c1cn(-c2ccccc2)nc1-c1ccc(O)cc1`, for which the growth is 103% in the assay with SK-MEL-2 melanoma; 95.7% in the assay with EKVX NSCLC; 98.9% in the assay with SN12C renal; 89.4% with UO-31 renal; 106% in the assay with TK-10 renal; 99.4% with ACHN renal. For the same molecule, the growth with A498 renal was 74.3%; in the assay with CCRF-CEM leukemia, 94%; with MOLT-4 leukemia, 104%; in the assay with SR leukemia, 93.3%; in the assay on RPMI-8226 leukemia, 96.7%; with OVCAR-8 ovarian, 90.8%. Moreover, the growth in the assay with OVCAR-5 ovarian is 101%; with OVCAR-4 ovarian it was 92.2%; with SK-OV-3 ovarian it was 92.4%; in the assay on IGROV1 ovarian it was 111%; with HS 578T breast, 94.2%; with NCI/ADR-RES ovarian, 101%.
Regarding `c1ccc(C2=Nc3ccccc3SC2)cc1`, the growth in the assay with SK-MEL-2 melanoma is 105%; in the assay on EKVX NSCLC it was 87.3%; in the assay with SN12C renal, 107%; in the assay on UO-31 renal, 67.8%; with TK-10 renal, 105%; with ACHN renal it was 95.4%. The growth in the assay with CCRF-CEM leukemia is 86.9%; in the assay with MOLT-4 leukemia it was 111%; in the assay on SR leukemia, 107%; in the assay on RPMI-8226 leukemia it was 93.8%; in the assay on OVCAR-8 ovarian, 101%; in the assay with OVCAR-5 ovarian it was 98.6%. The growth is 91.5% in the assay on OVCAR-4 ovarian; 110% in the assay on SK-OV-3 ovarian; 88.6% with IGROV1 ovarian; 99.4% in the assay with OVCAR-3 ovarian; 113% in the assay with NCI/ADR-RES ovarian.
In the case of `O=C(NO)c1ccc(NCc2csc3ccccc23)cc1`, the growth with SK-MEL-2 melanoma was 84.1%; in the assay on EKVX NSCLC it was 69.7%; in the assay on SN12C renal, 59.4%; in the assay with UO-31 renal it was 39.5%; in the assay on TK-10 renal, 59.1%; in the assay with ACHN renal, 69.6%. In addition, the growth in the assay on A498 renal was 57.1%; in the assay with CCRF-CEM leukemia, 44.7%; in the assay on MOLT-4 leukemia, 43.1%; in the assay on RPMI-8226 leukemia it was 35.7%; in the assay on OVCAR-8 ovarian, 42%; in the assay on OVCAR-5 ovarian, 73.4%. Also, the growth was 67.8% with OVCAR-4 ovarian; 81.8% with SK-OV-3 ovarian; 55.6% in the assay with IGROV1 ovarian; 66.8% in the assay on OVCAR-3 ovarian; 70.5% with HS 578T breast; 6.83% (active) in the assay on NCI/ADR-RES ovarian.
`Nc1nc(N)c2cc(Sc3ccc(Cl)cc3)ccc2n1`: the growth was 50.7% with SK-MEL-2 melanoma; 33.6% in the assay on EKVX NSCLC; 29.7% in the assay with SN12C renal; 21.6% in the assay with UO-31 renal; 43% with TK-10 renal; 23% with ACHN renal. Further, the growth in the assay on A498 renal was 63.6%; with CCRF-CEM leukemia, 41.5%; in the assay on MOLT-4 leukemia, 25.8%; with SR leukemia it was 7.93% (active); with RPMI-8226 leukemia, 20.1%; in the assay on OVCAR-8 ovarian, 34.8%. Moreover, the growth is 39.4% in the assay on OVCAR-5 ovarian; 70.2% in the assay with OVCAR-4 ovarian; 59.7% in the assay with SK-OV-3 ovarian; 25.7% with OVCAR-3 ovarian; 45.4% with HS 578T breast; 36.2% in the assay with NCI/ADR-RES ovarian.
With `CCNS(=O)(=O)c1ccc(C)cc1`, the growth in the assay on SK-MEL-2 melanoma is 116%; with EKVX NSCLC it was 106%; in the assay on SN12C renal, 98.5%; with UO-31 renal it was 97.3%; with TK-10 renal, 115%; with ACHN renal, 96.4%. The growth is 89.7% in the assay with CCRF-CEM leukemia; 95.9% in the assay with MOLT-4 leukemia; 122% with SR leukemia; 99.1% in the assay on RPMI-8226 leukemia; 100% with OVCAR-8 ovarian; 97.2% in the assay on OVCAR-5 ovarian. Besides, the growth in the assay on OVCAR-4 ovarian is 103%; in the assay with SK-OV-3 ovarian it was 112%; in the assay on IGROV1 ovarian, 98.3%; in the assay with OVCAR-3 ovarian, 111%; with NCI/ADR-RES ovarian, 108%.
For `O=C(Nc1cnc(C(F)(F)F)cn1)c1cc(Cl)ccc1O`, the growth in the assay with SK-MEL-2 melanoma is -27.6% (active); in the assay on EKVX NSCLC it was 7.75% (active); with SN12C renal, 5.36% (active); in the assay with UO-31 renal it was -5.6% (active); in the assay with TK-10 renal, 1.77% (active); with ACHN renal it was 3.85% (active). Further, the growth with A498 renal was -53.5% (active); in the assay with CCRF-CEM leukemia, 14.9%; with MOLT-4 leukemia it was 1.24% (active); in the assay on RPMI-8226 leukemia it was -21.7% (active); in the assay with OVCAR-8 ovarian it was 4.89% (active); in the assay on OVCAR-5 ovarian it was 28.3%. For the same molecule, the growth with OVCAR-4 ovarian is 14%; with SK-OV-3 ovarian it was -5.59% (active); in the assay with IGROV1 ovarian it was 23.8%; in the assay on OVCAR-3 ovarian, 15.6%; in the assay with HS 578T breast it was 8.53% (active); in the assay on NCI/ADR-RES ovarian, 8.26% (active).
Consider `CCCCCNCCCCCNc1cc(OC)cc2cccnc12`, for which the growth was 99% in the assay on SK-MEL-2 melanoma; 101% in the assay on EKVX NSCLC; 92.7% in the assay on SN12C renal; 46% in the assay with UO-31 renal; 78.7% in the assay on TK-10 renal; 94.3% with ACHN renal. In addition, the growth was 75% in the assay on A498 renal; 95.2% with CCRF-CEM leukemia; 101% in the assay with OVCAR-8 ovarian; 87.2% with OVCAR-5 ovarian; 37.1% in the assay on OVCAR-4 ovarian; 91.2% in the assay on SK-OV-3 ovarian. Further, the values for the growth with IGROV1 ovarian, with OVCAR-3 ovarian and with NCI/ADR-RES ovarian were 98.3%, 75.6% and 88.6%, respectively.
With `Fc1ccc(-c2nnc(N3CCOCC3)c3ccccc23)cc1`, the growth in the assay with SK-MEL-2 melanoma is 111%; in the assay with EKVX NSCLC it was 69.5%; with SN12C renal it was 95%; with UO-31 renal, 85.6%; in the assay on TK-10 renal, 138%; in the assay on ACHN renal, 103%. The growth is 105% in the assay on A498 renal; 124% in the assay with CCRF-CEM leukemia; 243% in the assay with MOLT-4 leukemia; 111% in the assay on RPMI-8226 leukemia; 111% in the assay on OVCAR-8 ovarian; 108% in the assay with OVCAR-5 ovarian. The growth in the assay on OVCAR-4 ovarian was 112%; with SK-OV-3 ovarian, 109%; in the assay with IGROV1 ovarian, 104%; with OVCAR-3 ovarian, 109%; in the assay on HS 578T breast, 114%; in the assay with NCI/ADR-RES ovarian, 109%.
For the molecule `O=C(NCCNC(=O)c1cc(S(=O)(=O)NCCc2ccccc2)c(O)c(O)c1O)c1cc(S(=O)(=O)NCCc2ccccc2)c(O)c(O)c1O`, the growth with SK-MEL-2 melanoma is 63%; with EKVX NSCLC, 49.9%; in the assay on SN12C renal, 52.3%; with UO-31 renal, 46.5%; with TK-10 renal, 96.6%; with ACHN renal, 68.6%. Further, the growth was 87.3% in the assay with A498 renal; 45% with CCRF-CEM leukemia; 56.6% in the assay with MOLT-4 leukemia; 79.5% in the assay on RPMI-8226 leukemia; 40.2% with OVCAR-8 ovarian; 82.3% in the assay with OVCAR-5 ovarian. Besides, the growth with OVCAR-4 ovarian was 62.3%; with SK-OV-3 ovarian, 33.1%; with IGROV1 ovarian it was 31.5%; in the assay on OVCAR-3 ovarian, 19.7%; with HS 578T breast, 52.2%; with NCI/ADR-RES ovarian it was 76.1%.
